This note sets out measurements from PubChem BioAssay (NCATS).

The subject of one assay is TAB165. Kind of assay: qHTS profiling for inhibitors of Plasmodium falciparum proliferation (AID 504749). Conditions: P. falciparum in erythrocytes, SYBR Green DNA, 72 h; series mostly up to 28.7 µM. The method, boiled down: (§1)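 P. falciparum-infected erythrocytes (0.3% parasitemia, 2.5% hematocrit final) were exposed to compounds for 72 h at 37 C in 5% CO2, then lysed with SYBR Green buffer overnight at room temperature; parasite DNA fluorescence was normalized to artemisinin and DMSO controls.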

The subject of the next assay is W2. Described as above. Conditions: P. falciparum in erythrocytes, SYBR Green DNA, 72 h; series mostly up to 28.7 µM. An outline of the steps: as §1
Assay [1] relates to CRL-7250. Kind of assay: Cytotoxic Profiling of Annotated Libraries Using Quantitative High-Throughput Screening (AID 1296008). For max response: % is set by controls: 0 for no effect and ±100 for the full control effect. Conditions: Five cell lines viability, CellTiter-Glo ATP luminescence, 48-72 h; max response: active compounds read low. An outline of the steps: (§2)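 Compounds were pin-transferred onto cells and incubated 48 or 72 hr at 37 degree Celsius, 95% humidity. CellTiter-Glo was added, plates sat 10 min at room temperature, then ATP-coupled luminescence was imaged as the viability read-out.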

In another assay the test system is HEK293. The description is as above. As to conditions: Five cell lines viability, CellTiter-Glo ATP luminescence, 48-72 h; max response: active compounds read low. An outline of the steps:
as §2

A further assay deals with KB-3-1. The description is as above. Conditions: Five cell lines viability, CellTiter-Glo ATP luminescence, 48-72 h; max response: active compounds read low. An outline of the steps:
as §2

The subject of the next assay is MCC-13. Kind of assay: qHTS assay to identify novel small-molecules to repurpose for Merkel cell carcinoma treatment (AID 1296009). As to conditions: MCC and control cell lines, CellTiter-Glo viability, 72 h; series mostly up to 46 µM. An outline of the steps: (§3)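 Cells exposed to NPC (8-point) and MIPE (11-point) compound dilutions for 72 hr at 37 degree celsius; viability read by CellTiter-Glo luminescence, normalized to no-cell and DMSO in-plate controls.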

A further assay concerns MKL-1. The description is as above. As to conditions: MCC and control cell lines, CellTiter-Glo viability, 72 h; series mostly up to 46 µM. An outline of the steps: as §3
The subject of the next assay is MKL-2. The assay is described as above. Conditions: MCC and control cell lines, CellTiter-Glo viability, 72 h; series mostly up to 46 µM. The method, boiled down:
as §3

A further assay has as its system WaGa. The description is as above. As to conditions: MCC and control cell lines, CellTiter-Glo viability, 72 h; series mostly up to 46 µM. An outline of the steps:
as §3

For assay [2], the system named is HaCat. In words: Cytotoxic Profiling of Annotated Libraries Using Quantitative High-Throughput Screening (AID 1296008). For max response: % is set by controls: 0 for no effect and ±100 for the full control effect. Conditions: Five cell lines viability, CellTiter-Glo ATP luminescence, 48-72 h; max response: active compounds read low. The method, boiled down:
as §2

In assay [3] the test system is NIH3T3. Described as above. As to conditions: Five cell lines viability, CellTiter-Glo ATP luminescence, 48-72 h; max response: active compounds read low. An outline of the steps: as §2
Assay [4] deals with CRL-7250. Kind of assay: qHTS assay to identify novel small-molecules to repurpose for Merkel cell carcinoma treatment (AID 1296009). As to conditions: MCC and control cell lines, CellTiter-Glo viability, 72 h; at 44.8 µM (top of the series) unless noted. An outline of the steps: as §3
Assay [5] relates to HACAT. Described as above. As to conditions: MCC and control cell lines, CellTiter-Glo viability, 72 h; at 44.8 µM (top of the series) unless noted. An outline of the steps:
as §3

A further assay relates to HEK293T. The assay is described as above. As to conditions: MCC and control cell lines, CellTiter-Glo viability, 72 h; at 44.8 µM (top of the series). The method, boiled down:
as §3

A further assay relates to MCC-26. Described as above. As to conditions: MCC and control cell lines, CellTiter-Glo viability, 72 h; series mostly up to 46 µM. An outline of the steps: as §3
Assay [6] deals with NIH3T3. Described as above. Conditions: MCC and control cell lines, CellTiter-Glo viability, 72 h; at 44.8 µM (top of the series) unless noted. An outline of the steps:
as §3

A further assay deals with UISO. The assay is described as above. Conditions: MCC and control cell lines, CellTiter-Glo viability, 72 h; series mostly up to 46 µM. An outline of the steps:
as §3

Another assay relates to SC27B. In words: qHTS profiling for inhibitors of Plasmodium falciparum proliferation (AID 504749). Conditions: P. falciparum in erythrocytes, SYBR Green DNA, 72 h; series mostly up to 28.7 µM. The method, boiled down:
as §1

The next assay has as its system TAB109. The description is as above. As to conditions: P. falciparum in erythrocytes, SYBR Green DNA, 72 h; series mostly up to 28.7 µM. An outline of the steps:
as §1

The next assay deals with TAB113. The assay is described as above. As to conditions: P. falciparum in erythrocytes, SYBR Green DNA, 72 h; series mostly up to 28.7 µM. The method, boiled down: as §1

“And” between values parts separate entries of the source, which are not always exact repeats. Equal values may be shown once. Results filed as inconclusive are left out. Values without a mark were called inactive. The source made the active and inactive calls. Calls come from the whole dose curve; as a rule, active = well fitted inhibition curve with a large enough effect; inconclusive = small, poorly fitted or top-dose-only effect; inactive = flat fitted curve, though single readings scatter.
Note: nearly all actives have a fitted effect of over 60% in size.
Potency is the fitted concentration of half-maximal effect.

For `CN1C(=O)[C@@H](NC(=O)c2cc3ccccc3[nH]2)N=C(c2ccccc2)c2ccccc21`, the Potency with TAB165 was 10 µM (active); in the assay on W2 it was 7.57 µM (active); in the assay on HEK293, 11.9 µM (active). Moreover, the max response with CRL-7250 [1] was -23.4%; in the assay on KB-3-1, 1.71%. The Potency result with MCC-13, in the assay on MKL-1, in the assay on MKL-2 and with WaGa was “inactive” each time.

`ClCCCN1CCN(c2cccc(Cl)c2)CC1`: the compound was classed as inactive with CRL-7250 [1], with HEK293, in the assay with HaCat [2], in the assay on NIH3T3 [3], in the assay on CRL-7250 [4] and in the assay on HACAT [5]. The compound was classed as inactive in the assay with HEK293T and in the assay with NIH3T3 [6]. The Potency entry in the assay on MCC-13, with MCC-26, in the assay on MKL-1, in the assay with MKL-2 and with UISO was “inactive” throughout.

For `CCC1(c2cnc[nH]2)Cc2ccccc2C1`, the max response is -7.94% with CRL-7250 [1]; -9.84% with HEK293; -12.7% and -2.33% in the assay on KB-3-1. In the assay with NIH3T3 [3], the result was inactive.

On to `CCNc1nc(Cl)nc(NCC)n1`, for which the Potency result in the assay with SC27B, with TAB109, with TAB113, in the assay on TAB165, in the assay with W2 and with MCC-13 was “inactive” in each case. The Potency result with MCC-26, with MKL-1, in the assay on MKL-2, with UISO and with WaGa was “inactive” throughout. In addition, the max response in the assay with CRL-7250 [1] was -9.95%; in the assay on HEK293, 1.01%; in the assay on KB-3-1 it was -15.4%; with NIH3T3 [3], -12.6%.

Consider `CCC(OC(C)=O)C(CC(C)NC)(c1ccccc1)c1ccccc1` (stereo not given), for which the Potency was 43.7 µM (active) in the assay with CRL-7250 [1], 31 µM (active) in the assay on HEK293, 27.6 µM (active) with HaCat [2] and 49.1 µM (active) with UISO. Also, the max response in the assay with KB-3-1 is -22.1%.

For `O=C(N[C@H]1N=C(c2ccccc2F)c2cccc3c2N(CC3)C1=O)c1cc2ccccc2[nH]1`, the figures for the max response in the assay with CRL-7250 [1], in the assay on HEK293 and in the assay on NIH3T3 [3] were 2.91%, -7.34% and -0.0973%, respectively. Further, the result with KB-3-1 was inactive. Also, the Potency result in the assay on MCC-13, with MCC-26, in the assay on MKL-1, with MKL-2, in the assay with UISO and with WaGa was “inactive” in each case.

Regarding `CCO[C@H]1O[C@@H]2OC3(C)CC[C@H]4[C@H](C)CC[C@@H]([C@H]1C)[C@@]24OO3`, the max response with CRL-7250 [1] was 3.38%; in the assay with HaCat [2], -19.4%; in the assay on NIH3T3 [3] it was 0.769%. Also, the Potency in the assay with HEK293 is 5.96 µM (active); in the assay on WaGa it was 18.8 µM (active). Also, the Potency result in the assay on MCC-13, in the assay with MCC-26 and with MKL-1 was “inactive” each time.

On to `CN1C[C@@H](NS(=O)(=O)N(C)C)C[C@@H]2c3cccc4c3c(cn4C)C[C@H]21`, for which the Potency entry in the assay with SC27B, in the assay with TAB113, in the assay on MCC-13, with MCC-26, in the assay with MKL-1 and in the assay on MKL-2 was “inactive” in each case. Moreover, the Potency result with UISO and in the assay with WaGa was “inactive” throughout. The call in the assay with CRL-7250 [1], in the assay on HaCat [2], in the assay with CRL-7250 [4] and in the assay on HACAT [5] was inactive. For the same compound, the max response in the assay on KB-3-1 was -6.93%; with NIH3T3 [3], -4.54%.

For `COP(=S)(OC)Oc1ccc(S(N)(=O)=O)cc1`, the compound was classed as inactive in the assay with CRL-7250 [1], in the assay with HaCat [2], with CRL-7250 [4] and in the assay with HACAT [5]. Moreover, the max response in the assay on KB-3-1 was 0.165%; in the assay with NIH3T3 [3], -5.5%. In addition, the Potency entry in the assay on MCC-13, in the assay on MCC-26, with MKL-1, with MKL-2, with UISO and in the assay with WaGa was “inactive” each time.
